Data reported in PubChem BioAssay AID1851 (National Center for Advancing Translational Sciences (NCATS), 2009).
The campaign covered roughly 16,000 compounds. About 5,700 (36%) were called active. About 24% were inconclusive and are not listed. Calls come from the whole dose curve; as a rule, active = well fitted curve in the direction sought with a large enough effect; inconclusive = small, poorly fitted or top-dose-only effect, or effect the other way; inactive = no such curve, though single readings can be large or run the other way. Some of the results follow.

The molecules below were run against Cytochrome P450 1A2 (Homo sapiens) (UniProt P05177) (assay: Cytochrome panel assay with activity outcomes). Conditions: recombinant CYP, pro-luciferin dealkylation, luminescence, p450-cyp1a2; series mostly up to 57.1 µM; activity, negative = inhibition: at the top concentration.
% is set by controls: 0 for no effect and ±100 for the full control effect.

Chain of Cytochrome P450 1A2 (Homo sapiens) (P05177 whole entry, looked up): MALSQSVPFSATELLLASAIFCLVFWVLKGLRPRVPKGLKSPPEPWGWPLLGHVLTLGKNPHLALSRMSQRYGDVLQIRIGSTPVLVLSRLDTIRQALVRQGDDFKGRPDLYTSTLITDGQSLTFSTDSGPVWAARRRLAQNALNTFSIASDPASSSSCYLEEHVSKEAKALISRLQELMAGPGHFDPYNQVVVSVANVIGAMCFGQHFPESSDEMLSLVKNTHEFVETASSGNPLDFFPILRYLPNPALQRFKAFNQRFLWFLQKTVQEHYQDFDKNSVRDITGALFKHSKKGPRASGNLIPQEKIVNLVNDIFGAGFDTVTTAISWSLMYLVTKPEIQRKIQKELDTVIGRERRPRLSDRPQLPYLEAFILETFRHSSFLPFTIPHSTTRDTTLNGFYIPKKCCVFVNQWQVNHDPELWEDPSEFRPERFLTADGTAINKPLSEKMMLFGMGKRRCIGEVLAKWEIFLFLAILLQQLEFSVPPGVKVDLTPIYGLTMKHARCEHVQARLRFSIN

SMILES	AC50	activity, negative = inhibition
CCn1c(C)nc2cc(C(=O)NNS(=O)(=O)c3ccccc3F)ccc21	25.1 µM (active)	
O=C(Cc1ccc2c(c1)CCCC2)Nc1ccccc1Br	11.2 µM (active)	
COc1ccccc1CNc1cc(-c2cccc(NS(C)(=O)=O)c2)ncn1	15.8 µM (active)	
Cc1cc(C)n2nc(SCC(=O)N/N=C/c3ccccc3F)nc2n1	15.8 µM (active)	
CC(=O)NS(=O)(=O)c1ccc(NC(=S)NC(=O)C(C)(C)C)cc1		3.06% (inactive)
CN1CCCC2(CCN(C(=O)c3cc(C(F)(F)F)cc(C(F)(F)F)c3)CC2)C1		-18% (inactive)
COc1cc(N=C(N)N=C(N)N)c2ncccc2c1	0.398 µM (active)	
COc1cccc(-c2cc(NCc3ccccc3)ncn2)c1	2 µM (active)	
Cc1ccc(NC(=O)CCc2c(C)nc3ncnn3c2C)nc1		-18.5% (inactive)
N#CC(=C1CCCC1)c1nc(-c2ccccc2)cs1	0.631 µM (active)	
CC(Cc1ccccc1)N/C=C1\CC(=O)NC1=O (configuration not stated)		-19.7% (inactive)
Cc1ccc2nc(NC(=O)COC(=O)CSc3nc(C)cc(C)n3)sc2c1	0.891 µM (active)	
CS(=O)(=O)Nc1cccc(-c2ccc3ncnc(N4CCNCC4)c3c2)c1	12.6 µM (active)	
Cc1ccc(CNC(=O)CN2C(=O)COc3ccc(C)cc32)cc1	3.16 µM (active)	
O=C(O)CCCCCNC(=O)c1ccccc1Br		1.98% (inactive)
O=C(Nc1cccc(F)c1)N1CCCC2(CCNCC2)C1		-9.33% (inactive)
Cn1c(=O)c(-c2cccs2)nc2cncnc21	1.26 µM (active)	
CN1CC[C@@]2(CCCN(C(=O)c3cc(C(F)(F)F)cc(C(F)(F)F)c3)C2)C1		-5.26% (inactive)
CC1Cc2ccccc2N1C(=O)Cn1cc([N+](=O)[O-])cn1 (configuration not stated)		-18.3% (inactive)

SMILES	AC50	activity, negative = inhibition
COCC(=O)N1CCC2(CCN(Cc3ccccc3OC)CC2)CC1		13.3% (inactive)
Cc1cccc(CNc2nc(-c3cccnc3)nc3ccccc23)c1	0.631 µM (active)	
C/C(Cl)=C\Cn1c(N2CCCC2)nc2c1c(=O)[nH]c(=O)n2C	14.1 µM (active)	
O=[N+]([O-])c1ccc(N2CCCC2)cc1N1CCCC1	0.316 µM (active)	
O=C(N/N=C/c1ccc(F)cc1)c1ccc(Br)cc1	0.794 µM (active)	
COc1cc2c(cc1OC)CN(C(=S)Nc1ccccc1)CC2	12.6 µM (active)	
CON/C=C(\C=Nc1ccccc1)c1ncc(C(F)(F)F)cc1Cl	2.24 µM (active)	
COc1cccc(NC(=S)NN2CCN(C)CC2)c1		-5.77% (inactive)
CC1CCN(S(=O)(=O)c2ccc3c(c2)C(=NO)c2cc(S(=O)(=O)N4CCC(C)CC4)ccc2-3)CC1		-10.6% (inactive)
CCOC(=O)n1c(=O)n(Cc2ccccc2Cl)c2ccccc21	4.47 µM (active)	
COc1ccc(C2N=C(N)N=C(N)N2c2ccccc2OC)cc1OC (configuration not stated)		1.06% (inactive)
Cc1ccc(-c2ncccc2OC(=O)C23CC4CC(CC(C4)C2)C3)cc1	14.1 µM (active)	
CC(=O)N1CCC2(CCN(Cc3nccs3)CC2)CC1		-13.5% (inactive)
CSC1=N/C(=C\c2ccc(Br)o2)C(=O)S1	3.55 µM (active)	
Cc1ccc(NC(=S)NCCN2CCOCC2)cc1C		-29.3% (inactive)
COc1ccccc1-c1cncnc1NCc1ccccc1	12.6 µM (active)	
CCC(=O)NC(NC(=O)CC)C(Cl)Cl		-1.98% (inactive)
COc1cccc(Cn2c(=O)c(-c3cccc(C#N)c3)nc3cnc(Nc4ccccc4)nc32)c1		0.136% (inactive)
CNC[C@H](O)[C@H](O)[C@H](O)[C@H](O)CO		-4.07% [at 25.6 µM] (inactive)

SMILES	AC50	activity, negative = inhibition
Fc1ccc(COc2ccc(Br)cc2CNCc2ccncc2)cc1	0.316 µM (active)	
COc1cccc(OCc2nnc(SCC(=O)NCc3ccco3)n2C)c1		-10.2% (inactive)
CCOC(=O)C1=C(c2ccccc2)N=c2s/c(=C\c3cc(OC)c(OC)c(OC)c3)c(=O)n2C1c1cccs1 (configuration not stated)		0.13% (inactive)
CCS(=O)(=O)N1CCC(C(=O)NCCN2CCN(Cc3ccccc3)CC2)CC1		-25.8% (inactive)
C/C(=N\NC(=O)c1cccc(F)c1)c1ccc(Br)s1	0.631 µM (active)	
NC(N)=NC(N)=Nc1ccc(S(N)(=O)=O)cc1		-9.8% [at 11.4 µM] (inactive)
O=C(N[C@@H](Cc1ccccc1)C(=O)CCl)OCc1ccccc1	3.16 µM (active)	
Cc1cc2c(nc1C)CCCCN2C[C@H](O)CN1CCCc2nc(-c3ccc(Br)cc3)ccc21		-8.63% [at 11.4 µM] (inactive)
FC(F)(F)c1cnc(N2CCC(=NOCc3ccc(Cl)cc3)CC2)c(Cl)c1		-7.97% (inactive)
CCC(C)(NC(=O)c1ccccn1)C(=O)NC1CCCCC1 (configuration not stated)		-23.3% (inactive)
S=C(NCc1ccco1)N1CCN(Cc2ccco2)CC1		-25.8% (inactive)
COc1cccc(Cn2c(=O)c(-c3cccs3)nc3cnc(OC)nc32)c1	3.16 µM (active)	
c1ccc(CN2c3ccccc3-c3nc4ccccc4n3C2c2ccccn2)cc1 (configuration not stated)	4.47 µM (active)	
O=C(CN(c1ccccc1)S(=O)(=O)c1ccccc1[N+](=O)[O-])NN=C1CCCCCCC1		-0.283% (inactive)
O=C(O)c1nnsc1-c1csnn1		-3.7% [at 11.4 µM] (inactive)
CCc1ccc(NC(=S)N2CCN(c3cccc(C(F)(F)F)c3)CC2)cc1		-15.9% (inactive)
COC(=O)[C@@]1(Cc2ccc(F)cc2)[C@H]2c3cc(C(=O)N(C)C)n(CCCNc4ccc(C(F)(F)F)cc4Cl)c3C[C@H]2CN1C(=O)c1ccccc1		-17% (inactive)
COCCn1c(=O)c(-c2ccc(F)cc2)nc2cnc(Oc3ccccc3)nc21	0.794 µM (active)	
Cc1cccc(NC(=O)CSc2nnnn2C)n1	14.1 µM (active)	
